The source of these data is article PMC7862700, “An all-to-all approach to the identification of sequence-specific readers for epigenetic DNA modifications on cytosine”.

Common to all, as to experiment: DAPPL (digital affinity profiling via proximity ligation, sequencing); 10 mM Tris-HCl pH 7.5, 50 mM NaCl, 1 mM DTT, 4% glycerol, room temperature, 30 min; GST-TFs on glutathione beads, 16-mer random dsDNA library, 0.1% formaldehyde crosslink after washing; high values mean tight binding
What all share (settings): protein: recombinant; tags: N-terminal GST; dsDNA, one strand shown

Test [1] deals with T1, FLI1 (Homo sapiens, UniProt Q01543 1-452).
T1 sequence: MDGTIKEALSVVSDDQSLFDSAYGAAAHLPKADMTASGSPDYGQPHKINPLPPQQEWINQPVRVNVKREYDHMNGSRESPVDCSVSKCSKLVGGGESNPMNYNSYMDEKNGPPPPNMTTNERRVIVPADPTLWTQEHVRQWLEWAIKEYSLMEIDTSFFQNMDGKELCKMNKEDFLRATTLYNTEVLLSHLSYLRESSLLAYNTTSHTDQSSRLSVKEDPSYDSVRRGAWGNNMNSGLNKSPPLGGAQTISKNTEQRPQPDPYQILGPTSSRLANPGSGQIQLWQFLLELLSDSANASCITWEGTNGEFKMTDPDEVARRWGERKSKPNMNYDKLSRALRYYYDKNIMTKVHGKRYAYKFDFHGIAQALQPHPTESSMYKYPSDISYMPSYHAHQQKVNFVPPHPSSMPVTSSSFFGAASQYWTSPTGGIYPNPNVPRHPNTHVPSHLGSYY
In outline: (§1)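 Human transcription factors were made in yeast as GST fusions, captured on glutathione beads and barcoded with DNA. With a tag-only sample included, the pool was incubated with 200 nmole of a random double-stranded 16-mer DNA library in Tris/NaCl/DTT/glycerol buffer at room temperature for 30 min, then crosslinked with 0.1% formaldehyde after washing, ligated by proximity, amplified and sequenced. For binding signal, each hexamer's read frequency for a factor is divided by its frequency for the tag-only sample.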

Test [2] concerns the target ELF4 (Homo sapiens, UniProt Q99607 1-663). Put shortly:
as §1

The target in test [3] is T2, ELK4 (Homo sapiens, UniProt P28324-2 1-405).
T2 sequence: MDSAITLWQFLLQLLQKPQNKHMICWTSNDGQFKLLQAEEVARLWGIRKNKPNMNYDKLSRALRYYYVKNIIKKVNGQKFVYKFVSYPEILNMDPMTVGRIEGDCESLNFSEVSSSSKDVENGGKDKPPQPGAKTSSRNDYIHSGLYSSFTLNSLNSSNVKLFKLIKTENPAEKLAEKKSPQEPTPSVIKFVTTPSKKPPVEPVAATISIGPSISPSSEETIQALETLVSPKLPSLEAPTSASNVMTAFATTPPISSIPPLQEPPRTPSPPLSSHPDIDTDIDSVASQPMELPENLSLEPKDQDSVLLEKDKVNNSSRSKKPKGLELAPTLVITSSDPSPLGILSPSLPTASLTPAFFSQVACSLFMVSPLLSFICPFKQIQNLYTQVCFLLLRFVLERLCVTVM
Put shortly:
as §1

Test [4] concerns the target T3, ELK1 (Homo sapiens, UniProt P19419 1-428).
T3 sequence: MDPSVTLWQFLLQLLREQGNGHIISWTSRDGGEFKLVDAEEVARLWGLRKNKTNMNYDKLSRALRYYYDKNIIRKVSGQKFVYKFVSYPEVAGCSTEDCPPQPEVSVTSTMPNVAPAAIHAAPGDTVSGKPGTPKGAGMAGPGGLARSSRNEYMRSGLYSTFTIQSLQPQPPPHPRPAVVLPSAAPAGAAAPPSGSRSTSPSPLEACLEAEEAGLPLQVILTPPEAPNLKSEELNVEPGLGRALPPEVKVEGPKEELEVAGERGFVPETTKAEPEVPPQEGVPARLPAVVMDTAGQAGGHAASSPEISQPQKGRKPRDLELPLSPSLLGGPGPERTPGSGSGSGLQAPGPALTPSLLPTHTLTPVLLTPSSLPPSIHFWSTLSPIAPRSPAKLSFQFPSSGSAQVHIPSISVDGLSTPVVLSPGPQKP
In outline: as §1

Test [5] concerns the target T4, ERG (Homo sapiens, UniProt P11308 1-479).
T4 sequence: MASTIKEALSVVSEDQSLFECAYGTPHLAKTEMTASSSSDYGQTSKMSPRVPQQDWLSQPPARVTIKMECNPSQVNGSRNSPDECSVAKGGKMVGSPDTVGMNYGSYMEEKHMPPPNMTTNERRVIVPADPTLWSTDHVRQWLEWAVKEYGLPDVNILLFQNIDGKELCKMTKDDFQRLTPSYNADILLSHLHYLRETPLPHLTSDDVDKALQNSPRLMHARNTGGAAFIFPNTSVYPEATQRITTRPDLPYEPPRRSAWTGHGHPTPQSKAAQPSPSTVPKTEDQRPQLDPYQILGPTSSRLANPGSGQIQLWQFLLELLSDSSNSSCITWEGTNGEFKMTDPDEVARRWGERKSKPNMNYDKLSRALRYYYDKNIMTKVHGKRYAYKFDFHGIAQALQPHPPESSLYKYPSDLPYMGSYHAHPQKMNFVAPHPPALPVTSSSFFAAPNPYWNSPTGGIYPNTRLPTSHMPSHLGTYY
Put shortly: as §1

For test [6], the target named is ELF1 (Homo sapiens, UniProt P32519 1-619). Put shortly: as §1
Test [7] addresses T5, EHF (Homo sapiens, UniProt Q9NZC4 1-300).
T5 sequence: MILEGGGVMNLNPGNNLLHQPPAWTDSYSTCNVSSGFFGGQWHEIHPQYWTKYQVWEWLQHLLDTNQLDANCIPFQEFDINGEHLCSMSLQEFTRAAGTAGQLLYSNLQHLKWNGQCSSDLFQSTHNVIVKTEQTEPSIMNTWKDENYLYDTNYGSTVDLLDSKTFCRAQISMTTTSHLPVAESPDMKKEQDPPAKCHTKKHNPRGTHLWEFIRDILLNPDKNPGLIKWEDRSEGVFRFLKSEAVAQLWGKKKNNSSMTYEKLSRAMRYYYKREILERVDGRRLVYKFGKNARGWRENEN
In outline: as §1

The target in test [8] is T6, ELK3 (Homo sapiens, UniProt P41970 1-407).
T6 sequence: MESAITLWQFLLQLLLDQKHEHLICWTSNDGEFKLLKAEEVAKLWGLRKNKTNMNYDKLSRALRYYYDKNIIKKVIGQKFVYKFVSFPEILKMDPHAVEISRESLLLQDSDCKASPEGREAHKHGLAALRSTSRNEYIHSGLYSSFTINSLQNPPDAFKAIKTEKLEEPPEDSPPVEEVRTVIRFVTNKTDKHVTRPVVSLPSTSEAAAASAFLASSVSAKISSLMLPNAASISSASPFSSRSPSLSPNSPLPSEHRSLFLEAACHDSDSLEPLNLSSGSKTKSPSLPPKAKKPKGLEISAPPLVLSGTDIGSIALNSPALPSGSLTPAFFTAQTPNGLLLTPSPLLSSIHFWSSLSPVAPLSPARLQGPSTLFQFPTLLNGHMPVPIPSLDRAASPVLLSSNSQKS
Put shortly: as §1

For test [9], the target named is T7, SPIC (Homo sapiens, UniProt Q8N5J4 1-248).
T7 sequence: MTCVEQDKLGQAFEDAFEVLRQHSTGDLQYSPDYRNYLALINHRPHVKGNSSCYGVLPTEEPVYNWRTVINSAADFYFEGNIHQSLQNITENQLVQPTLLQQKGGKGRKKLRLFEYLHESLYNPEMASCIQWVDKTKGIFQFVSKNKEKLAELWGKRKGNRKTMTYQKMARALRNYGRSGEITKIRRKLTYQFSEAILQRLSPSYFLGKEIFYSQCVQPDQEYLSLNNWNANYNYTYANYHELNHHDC
Put shortly: as §1

For test [10], the target named is T8, ETV2 (Homo sapiens, UniProt O00321 1-342).
T8 sequence: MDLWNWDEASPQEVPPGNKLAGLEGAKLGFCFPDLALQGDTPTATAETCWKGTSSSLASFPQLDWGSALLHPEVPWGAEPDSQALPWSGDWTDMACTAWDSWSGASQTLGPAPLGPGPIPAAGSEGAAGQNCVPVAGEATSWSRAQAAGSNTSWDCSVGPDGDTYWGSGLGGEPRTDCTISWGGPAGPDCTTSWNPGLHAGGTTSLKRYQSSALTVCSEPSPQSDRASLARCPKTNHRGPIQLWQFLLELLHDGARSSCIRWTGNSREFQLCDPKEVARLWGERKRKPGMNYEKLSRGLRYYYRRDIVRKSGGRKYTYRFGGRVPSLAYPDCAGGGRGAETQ
In outline:
as §1

Test [11] addresses T9, ETV3L (Homo sapiens, UniProt Q6ZN32 1-361).
T9 sequence: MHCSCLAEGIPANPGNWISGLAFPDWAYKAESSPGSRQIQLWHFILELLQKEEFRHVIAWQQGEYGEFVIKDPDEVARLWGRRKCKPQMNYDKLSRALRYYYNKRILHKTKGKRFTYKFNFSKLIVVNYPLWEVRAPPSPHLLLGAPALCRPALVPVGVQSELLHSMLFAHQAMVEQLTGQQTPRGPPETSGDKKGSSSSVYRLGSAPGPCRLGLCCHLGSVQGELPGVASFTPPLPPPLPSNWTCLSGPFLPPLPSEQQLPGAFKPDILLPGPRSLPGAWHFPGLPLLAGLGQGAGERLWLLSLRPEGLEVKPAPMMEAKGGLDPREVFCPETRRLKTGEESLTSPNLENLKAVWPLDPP
In outline: as §1

Test [12] deals with T10, ETV7 (Homo sapiens, UniProt Q9Y603 1-341).
T10 sequence: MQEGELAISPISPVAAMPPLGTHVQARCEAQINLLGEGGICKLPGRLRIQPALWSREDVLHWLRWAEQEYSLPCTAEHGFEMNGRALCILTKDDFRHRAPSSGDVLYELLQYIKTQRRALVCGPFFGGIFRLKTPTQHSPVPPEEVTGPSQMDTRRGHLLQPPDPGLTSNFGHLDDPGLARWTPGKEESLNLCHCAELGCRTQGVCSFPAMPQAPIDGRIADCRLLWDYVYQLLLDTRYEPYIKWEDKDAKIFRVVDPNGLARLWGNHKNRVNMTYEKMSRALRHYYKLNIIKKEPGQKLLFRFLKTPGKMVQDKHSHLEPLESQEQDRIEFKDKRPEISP
In outline: as §1

Test [13] concerns the target T11, ETV3 (Homo sapiens, UniProt P41162-2 1-143).
T11 sequence: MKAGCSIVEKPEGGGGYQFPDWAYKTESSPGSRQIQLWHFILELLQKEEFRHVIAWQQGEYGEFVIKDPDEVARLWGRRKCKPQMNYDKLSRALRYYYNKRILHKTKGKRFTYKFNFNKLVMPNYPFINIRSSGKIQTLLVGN
Put shortly:
as §1

In test [14] the target is ETV6 (Homo sapiens, UniProt P41212 1-452). Put shortly: as §1
ETV6, sequence (P41212 whole entry): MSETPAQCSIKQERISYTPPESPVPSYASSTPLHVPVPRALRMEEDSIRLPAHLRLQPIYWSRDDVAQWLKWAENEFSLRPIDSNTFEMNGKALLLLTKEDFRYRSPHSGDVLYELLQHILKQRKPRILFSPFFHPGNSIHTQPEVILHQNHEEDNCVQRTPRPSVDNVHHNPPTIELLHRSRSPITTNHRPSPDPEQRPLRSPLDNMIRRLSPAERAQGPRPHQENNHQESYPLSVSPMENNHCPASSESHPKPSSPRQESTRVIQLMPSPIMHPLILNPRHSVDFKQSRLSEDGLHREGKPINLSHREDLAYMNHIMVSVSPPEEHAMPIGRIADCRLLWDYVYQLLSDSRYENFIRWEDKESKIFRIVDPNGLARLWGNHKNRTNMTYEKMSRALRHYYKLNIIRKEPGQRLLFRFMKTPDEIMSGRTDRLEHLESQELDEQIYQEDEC

ELF4, sequence (Q99607 whole entry): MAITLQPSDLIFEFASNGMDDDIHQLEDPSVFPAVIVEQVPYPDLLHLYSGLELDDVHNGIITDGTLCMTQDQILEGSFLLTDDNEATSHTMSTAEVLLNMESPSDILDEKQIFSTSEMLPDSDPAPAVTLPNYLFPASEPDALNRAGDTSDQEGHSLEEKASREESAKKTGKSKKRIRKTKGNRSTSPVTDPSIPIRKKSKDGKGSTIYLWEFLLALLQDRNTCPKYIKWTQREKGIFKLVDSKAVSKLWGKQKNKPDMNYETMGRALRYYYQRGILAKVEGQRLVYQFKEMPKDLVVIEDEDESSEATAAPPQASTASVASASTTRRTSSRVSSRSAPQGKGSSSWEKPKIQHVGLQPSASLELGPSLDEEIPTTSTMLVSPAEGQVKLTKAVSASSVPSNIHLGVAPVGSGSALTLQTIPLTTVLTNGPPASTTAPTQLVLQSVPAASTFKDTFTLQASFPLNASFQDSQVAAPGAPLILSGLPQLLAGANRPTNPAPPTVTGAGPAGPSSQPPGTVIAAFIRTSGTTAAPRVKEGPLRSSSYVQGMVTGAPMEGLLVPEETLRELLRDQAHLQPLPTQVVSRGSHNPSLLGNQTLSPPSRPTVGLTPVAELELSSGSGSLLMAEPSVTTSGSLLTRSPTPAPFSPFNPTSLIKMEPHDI
ELF1, sequence (P32519 whole entry): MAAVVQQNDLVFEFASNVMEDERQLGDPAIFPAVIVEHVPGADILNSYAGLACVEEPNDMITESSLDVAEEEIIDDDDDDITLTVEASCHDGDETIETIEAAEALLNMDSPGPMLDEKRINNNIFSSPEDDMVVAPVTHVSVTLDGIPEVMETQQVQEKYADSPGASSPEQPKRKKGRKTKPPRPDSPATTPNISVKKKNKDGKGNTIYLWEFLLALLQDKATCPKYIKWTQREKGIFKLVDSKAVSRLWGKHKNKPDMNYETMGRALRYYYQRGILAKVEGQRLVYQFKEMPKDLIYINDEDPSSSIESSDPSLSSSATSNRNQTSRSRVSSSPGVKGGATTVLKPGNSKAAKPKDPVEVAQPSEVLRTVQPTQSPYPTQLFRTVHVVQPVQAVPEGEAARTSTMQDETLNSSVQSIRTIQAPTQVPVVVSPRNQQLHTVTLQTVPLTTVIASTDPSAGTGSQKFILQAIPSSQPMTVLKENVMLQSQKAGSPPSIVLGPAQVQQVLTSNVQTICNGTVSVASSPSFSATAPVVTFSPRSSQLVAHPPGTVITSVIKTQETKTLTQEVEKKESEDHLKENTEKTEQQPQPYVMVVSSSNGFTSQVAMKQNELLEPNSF

For CCACAG, the binding signal in [1] is 1.01 fold enrichment (6-mer frequency, TF over GST control); in test [2], 1.03 fold enrichment (6-mer frequency, TF over GST control); in [3] it was 1.04 fold enrichment (6-mer frequency, TF over GST control).

Regarding CATGGC, the binding signal in [1] was 1.1 fold enrichment (6-mer frequency, TF over GST control); in test [4] it was 1.02 fold enrichment (6-mer frequency, TF over GST control); in test [5] it was 1.05 fold enrichment (6-mer frequency, TF over GST control); in test [6], 1.02 fold enrichment (6-mer frequency, TF over GST control); in test [7], 1.02 fold enrichment (6-mer frequency, TF over GST control); in [8], 1.04 fold enrichment (6-mer frequency, TF over GST control). Besides, the binding signal was 1.05 fold enrichment (6-mer frequency, TF over GST control) in test [9]; 1.02 fold enrichment (6-mer frequency, TF over GST control) in test [2]; 1.04 fold enrichment (6-mer frequency, TF over GST control) in test [10]; 1.02 fold enrichment (6-mer frequency, TF over GST control) in test [11]; 1.07 fold enrichment (6-mer frequency, TF over GST control) in test [12]; 1.05 fold enrichment (6-mer frequency, TF over GST control) in [13]. Moreover, in test [14], the binding signal is 1 fold enrichment (6-mer frequency, TF over GST control).
